Screens as filed in PubChem.
Sampled rows, rich in hits. Any-hit rate of the full collection: about 14%.
Pf growth 96h – Primary qHTS for delayed death inhibitors of the malarial parasite plastid, 96 hour incubation; P. falciparum luciferase reporter growth, 96 h; Potency, µM (titrated, usually from 28.7 µM), for the others: at the highest dose activity change, negative = inhibition, hits mostly inhibitors; 6.9% of 320,000 active; AID 504834, 2011; also: potency is read from the fitted curve at half-maximal effect
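Erythrocytes infected with luciferase-expressing P. falciparum were dispensed at 2% hematocrit and 0.05% parasitemia (final), then incubated with compounds 96 hours at 37 C in 5% CO2. Luminescence after detection reagent addition reported growth.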
Marburg entry inh – qHTS for inhibitors of binding or entry into cells for Marburg Virus; 1.8% of 300,000 active; Marburg virus pseudotyped entry inhibition, cell reporter; Potency, µM (series often up to 37.8 µM), inactives show top-dose activity change, negative = inhibition, most hits filed as inhibitors; calls by dose curve; tested in HEK293 cells; also: potency is read from the fitted curve at half-maximal effect
Pf growth 48h – Primary qHTS for delayed death inhibitors of the malarial parasite plastid, 48 hour incubation; P. falciparum luciferase growth in erythrocytes, 48 h; Potency, µM (top dose mostly 28.7 µM), without a hit: at the highest dose activity change, negative = inhibition, most hits filed as inhibitors; 5.9% of 310,000 active; also: potency is read from the fitted curve at half-maximal effect
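Luciferase-expressing P. falciparum in infected erythrocytes (2% hematocrit, 0.1% parasitemia final) in RPMI 1640/0.5% Albumax were exposed to compound for 48 hours at 37 C, 5% CO2; growth read as luminescence.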
HCV inhibitor – qHTS Assay for Inhibitors of Hepatitis C Virus (HCV) | Huh7.5.1 HCVcc-Cre infection, luciferase reporter, 44 h | Potency, µM (top dose mostly 41.8 µM), without a hit: top-dose activity change, negative = inhibition, most hits filed as inhibitors | 3.4% of 340,000 active | AID 651820, 2012; also: potency is read from the fitted curve at half-maximal effect
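Infectious HCV cell culture screen: compound-treated cells (1,000/well, pre-plated 4 h) are infected with HCVcc-Cre at roughly 0.5 moi and grown 44 h. Infection is quantified by luciferase signal after 15 min substrate incubation at room temperature.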
LASV entry inh – qHTS for Inhibitors of binding or entry into cells for Lassa Virus; Lassa virus pseudotype entry inhibition, cell reporter; Potency, µM (series often up to 37.9 µM), without a hit: top-dose activity change, negative = inhibition, hits mostly inhibitors; 1.2% of 300,000 active; AID 540256, 2011; calls by dose curve; tested in HEK293 cells; also: potency is read from the fitted curve at half-maximal effect; nearly all actives have a fitted effect of over 50% in size
HCMV inh – qHTS Assay for inhibitors of the human cytomegalovirus (HCMV) | HFF cells, HCMV-luciferase reporter, 72 h; hits give low values | activity change, negative = inhibition, % at 57.5 µM | 4.5% of 410,000 active; in the data active = activity change below about -60%; inconclusive = no clear call, values can overlap the other calls; inactive = above about -39%
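Human foreskin fibroblasts infected with luciferase-reporter HCMV at MOI 1 PFU/cell, compounds at two doses. Luciferase measured 72 h post infection; normalized to buffer-only basal and Salinomycin (10uM) controls.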
* = called active by the depositor; ? = inconclusive; / = no result shown; [ ] = remark or other dose. Unless noted, calls follow the shape of the dose curve; as a rule, active = well fitted inhibition curve with a large enough effect; inconclusive = small, poorly fitted or top-dose-only effect, or another doubt; inactive = no such curve, though single readings can be large or run the other way. % is scaled to controls: 0 for no effect and ±100 for the full control effect.

SMILES	Pf growth 96h	Marburg entry inh	Pf growth 48h	HCV inhibitor	LASV entry inh	HCMV inh
Cc1ccc(NS(=O)(=O)c2cc(NC(=O)C(C)Oc3ccccc3)ccc2C)c(C)c1 (stereo not drawn)	?	4.6µM*	?	?	?	-7
O=C(CCN1C(=O)C2C3C=CC(C4CC34)C2C1=O)Oc1ccc(Br)cc1 (stereo not drawn)	?	?	39%	-1%	17%[46.1 µM]	-6
CCOC(=O)C1=CCN(S(=O)(=O)c2ccccc2F)C1c1cccc(C)c1 (stereo not drawn)	/	/	/	/	/	-3
COc1ccc(-n2c(SCC#N)nc3ccccc3c2=O)cc1	?	-2%	-1%	3%	-2%	?
CC(=O)NCCc1ccc(S(=O)(=O)N2CCN(c3nc(-c4ccccc4)c(C)s3)CC2)cc1	4.1µM*	14%[46.1 µM]	3.7µM*	-23%	10%[46.1 µM]	-30
Cc1cc(C(=O)OCC(=O)NC2CCS(=O)(=O)C2)c2ccccc2n1 (stereo not drawn)	5%	3%[46.1 µM]	5%	14%	?	9
Cc1ccc(NC(=O)CSCC(=O)Nc2cc(Cl)ccc2N2CCN(C)CC2)cc1	?	?	13µM*	?	-23%	-35
CCOc1ccccc1OCCCC(=O)N1CCN(S(=O)(=O)c2ccc(C)cc2)CC1	?	?	?	2%	-32%	4
COc1ccc(Br)cc1CNC(=O)C1CCCN(c2nc3ccccc3o2)C1 (stereo not drawn)	5.9µM*	?	4%	7%	2%	-12
CCCCn1c(N)c(N(CCOC)C(=O)c2ccc(F)c(S(=O)(=O)N3CCOCC3)c2)c(=O)[nH]c1=O	18%	23%	7%	6%	-2%	-14
O=C(CCNS(=O)(=O)c1ccccc1)OCc1ccc([N+](=O)[O-])cc1	/	/	/	/	/	22
c1ccc(COc2ncnc3c2ncn3CCCNC2CCN(Cc3ccccc3)CC2)cc1	/	/	/	/	/	-86*
CCOc1ccccc1CNC(=O)CCCc1cn(C)c2ccccc12	-24%	-5%	-2%	0%[8.37 µM]	-16%	-21
COc1ccc(CCNC(=O)c2cccc(C(=O)NCCc3ccc(OC)cc3)n2)cc1	/	?	/	?	?	-36
Cc1cc(-c2nn(-c3ccccc3F)cc2CN2CCN(c3ccncc3)CC2)c(C)s1	?	6.3µM*	4.1µM*	?	?	-11
CC(=O)Oc1c(C)c(C)c2c(c1C)CC[C@@](C)(CCC[C@H](C)CCC[C@H](C)CCCC(C)C)O2	5%	/	-5%	-88%	/	16
Cc1cc(C)cc(-n2nnnc2SCC(=O)Nc2cccc(NC(=O)c3ccco3)c2)c1	/	?	-17%	?	1%	-28
O=C(NCc1cccc(Cl)c1)c1ccc2c(Cl)c3c(nc2c1)CCCC3	/	2%[46.1 µM]	/	/	2%[46.1 µM]	-78*
CC(=O)c1c(C)[nH]c(C2=NNC(=NCc3ccccc3)SC2)c1C	-37%	/	?	-29%	/	27
N#C/C(=C(/O)COC(=O)CSc1ccc(Cl)cc1)c1nc2ccccc2[nH]1	59%	-13%	35%	0%	9%	-81*
Cc1ccc(-n2ncc3c2CC(C)(C)CC3NC(=O)c2ccccn2)cc1 (stereo not drawn)	15µM*	?	-19%	?	-21%[46.1 µM]	-31
C#CCOCCOCCOCCNc1nc(N2CCN(C(=O)Cn3cc(CCO)nn3)CC2)nc(N2CCN(C(=O)[C@H]([C@@H](C)CC)n3cc(CCCN=C(N)N)nn3)CC2)n1	/	/	/	13%	/	-17
CCc1ccc(NC(=O)Nc2cccc(OC)c2)cc1	24%	?	104%	?	-3%[46.1 µM]	?
CCOC(=O)N1CCN(C(=O)CS(=O)(=O)c2cn(Cc3ccccc3C)c3ccccc23)CC1	/	?	10%	?	-19%	/
CCOC(=O)C1CCC(CN(Cc2cccc(Br)c2)S(=O)(=O)c2ccc(C)cc2)CC1 (stereo not drawn)	/	/	/	/	-25%[46.1 µM]	-3
CCOC(=O)c1[nH]c(C)c(C(=O)N2CCc3ccccc32)c1C	7%	?	?	?	?	-92*
